Here are results for eight compounds from PubChem BioAssay (NCATS).

The target in assay [1] is Androgen receptor (Homo sapiens) (UniProt P10275). Description: qHTS assay for small molecule agonists of androgen receptor signaling (AID 588515; active = well fitted curve in the direction sought with a large enough effect in the signal ratio, with a control signal flat; the % refers to the signal ratio; also: % is scaled to controls: 0 for no effect and ±100 for the full control effect). Particulars: AR-UAS-bla HEK293, beta-lactamase ratio, agonist 16 h; activation: hits give high values. In short, it runs like this: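 Stimulation of an AR-responsive β-lactamase reporter in GripTite HEK293 cells was measured after 16 h compound exposure at 37 °C, via CCF4 fluorescence after 2 h RT. EC50 from Hill fits, normalized to R1881 at 30 nM.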
Sequence of Androgen receptor (Homo sapiens) (P10275 whole entry, looked up): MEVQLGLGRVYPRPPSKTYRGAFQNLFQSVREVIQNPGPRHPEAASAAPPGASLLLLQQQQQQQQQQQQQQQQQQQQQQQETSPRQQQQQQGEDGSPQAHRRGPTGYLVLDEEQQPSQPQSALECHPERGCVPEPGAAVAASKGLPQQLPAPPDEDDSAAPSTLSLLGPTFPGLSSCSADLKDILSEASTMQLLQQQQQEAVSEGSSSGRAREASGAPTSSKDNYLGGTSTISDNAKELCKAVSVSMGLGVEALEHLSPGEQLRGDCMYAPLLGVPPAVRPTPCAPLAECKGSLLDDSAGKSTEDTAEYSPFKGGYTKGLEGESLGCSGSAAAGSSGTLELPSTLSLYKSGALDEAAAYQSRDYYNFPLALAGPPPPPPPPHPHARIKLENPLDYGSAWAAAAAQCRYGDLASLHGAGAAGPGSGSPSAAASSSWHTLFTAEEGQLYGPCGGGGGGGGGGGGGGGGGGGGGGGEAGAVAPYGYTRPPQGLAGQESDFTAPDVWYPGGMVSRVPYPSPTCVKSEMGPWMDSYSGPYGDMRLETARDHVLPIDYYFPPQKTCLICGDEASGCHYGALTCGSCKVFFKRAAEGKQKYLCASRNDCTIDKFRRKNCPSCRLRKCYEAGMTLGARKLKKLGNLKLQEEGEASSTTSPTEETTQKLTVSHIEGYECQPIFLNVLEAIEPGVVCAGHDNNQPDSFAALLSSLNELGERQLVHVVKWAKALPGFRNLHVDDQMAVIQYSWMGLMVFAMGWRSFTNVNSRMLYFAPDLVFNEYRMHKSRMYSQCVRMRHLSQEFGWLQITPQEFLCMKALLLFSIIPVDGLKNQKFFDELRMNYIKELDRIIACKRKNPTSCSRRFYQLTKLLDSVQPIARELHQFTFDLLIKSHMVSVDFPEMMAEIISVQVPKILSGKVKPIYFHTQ
(Quantitative high-throughput screening tests each substance at several concentrations.)

For assay [2] the target is unchanged. Description: qHTS assay for small molecule antagonists of androgen receptor signaling (AID 588516; active = well fitted curve in the direction sought with a large enough effect in the signal ratio, with a control signal flat, not every such curve was filed as active; the % refers to the signal ratio; also: % is scaled to controls: 0 for no effect and ±100 for the full control effect). The gist of the method:
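Antagonist-mode qHTS: inhibition of R1881 (10 nM)-driven beta-lactamase expression in GripTite HEK 293 cells is measured after 16 h; values are Hill-derived IC50s normalized between R1881 and DMSO wells.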

The target of assay [3] is Bile acid receptor (Homo sapiens) (UniProt Q96RI1). In words: qHTS assay for small molecule antagonists of farnesoid X receptor signaling (AID 588526). Also: % is scaled to controls: 0 for no effect and ±100 for the full control effect. In short, it runs like this:
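Antagonist mode: titrated compounds tested against chenodeoxycholic acid stimulation (normalized to 50 uM CDCA and DMSO) in GeneBLAzer HEK293T cells for 16 h. Beta-lactamase read by CCF4 fluorescence; IC50 from Hill fits.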

Assay [4] has as its target Peroxisome proliferator-activated receptor gamma (Homo sapiens) (UniProt P37231). Description: qHTS assay for small molecule agonists of peroxisome proliferator-activated receptor gamma signaling (AID 588536; active = well fitted curve in the direction sought with a large enough effect in the signal ratio, with a control signal flat, not every such curve was filed as active; the % refers to the signal ratio;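 also: 0% = DMSO basal wells and 100% = rosiglitazone at 2 µM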). In short, it runs like this:
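Cells were plated and held 6–6.5 h at 37 C, then compounds were added as a titration series. After a further 16 h, CCF4 dye was loaded for 2 h at room temperature and emission at 460/530 nm recorded.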

Assay [5] shares this target. In words: qHTS assay for small molecule antagonists of peroxisome proliferator-activated receptor gamma signaling (AID 588537; active = well fitted inhibition curve with a large enough effect in the signal ratio, with a control signal flat, not every such curve was filed as active; the % refers to the signal ratio;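 also: reporter cells co-stimulated with 50 nM rosiglitazone agonist during compound treatment; % of control where 0% means no effect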). In short, it runs like this:
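Read-out: CCF4 fluorescence (ex 405, em 460/530 nm) after 2 h at RT. Cells were HEK293 carrying a UAS-bla reporter and treated 16 h at 37 C with compound plus rosiglitazone (50 nM final). Normalized to rosiglitazone and DMSO.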

Assay [6] has as its target Vitamin D3 receptor (Homo sapiens) (UniProt P11473). Description: qHTS assay for small molecule antagonists of vitamin D receptor signaling (AID 588541).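 Also: receptor activated by calcitriol during compound treatment; series mostly up to about 77 µM; % is scaled to controls: 0 for no effect and ±100 for the full control effect.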 The gist of the method:
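VDR-UAS-bla HEK293T cells in 2% charcoal-stripped FBS were stimulated with 1-alpha,25-dihydroxyvitamin D3 (3 nM final) plus compound for 16 h at 37 C. The beta-lactamase CCF4 readout was normalized to 50 nM agonist and DMSO, and Hill fits gave IC50.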

Assay [7] has the same target. In words: qHTS assay for small molecule agonists of vitamin D receptor signaling (AID 588543).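 Also: 0% = DMSO basal and 100% = reference agonist control.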 The gist of the method:
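qHTS in agonist mode: compound titrations stimulate a VDR-driven β-lactamase reporter in HEK293T cells over 16 h at 37 °C. Response normalized to 50 nM 1α,25-dihydroxyvitamin D3 = 100%, DMSO = 0%; Hill fitting gives EC50 and maximal response.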

Assay [8] is described as follows: qHTS assay for small molecule activators of the p53 signaling pathway (AID 651743; active = well fitted activation curve with a large enough effect in the signal ratio, not every such curve was filed as active; the % refers to the signal ratio; also: series mostly up to about 92 µM; % of control where 0% means no effect). Particulars: HCT-116 p53RE-bla, beta-lactamase FRET ratio, 16 h; activation: hits give high values. In short, it runs like this:
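Reporter: beta-lactamase driven by p53 response elements, stably integrated in HCT-116 cells. Cells seeded at 4,000/well, 5 h preincubation, compound (DMSO) 16 h at 37 C; B/G FRET substrate 2 h RT; fluorescence intensity read.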

Assay [9] addresses Thyroid hormone receptor beta (Homo sapiens) (UniProt P10828). In words: qHTS assay for small molecule antagonists of thyroid hormone receptor beta signaling (AID 588547; active = well fitted inhibition curve with a large enough effect in the signal ratio, with a control signal flat, not every such curve was filed as active; the % refers to the signal ratio). Particulars: TR-UAS-bla HEK293, beta-lactamase ratio, antagonist mode, 18 h. In short, it runs like this: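 TR-UAS-bla GripTite HEK293 cells in 2% charcoal/dextran FBS medium; compounds 0.59 nM to 92 uM with T3 at 0.4nM final, 18 h at 37 C. Beta-lactamase read by CCF4 fluorescence (460/530 nm); Hill fits gave IC50 and efficacy.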

Assay [10] is described as follows: qHTS assay for small molecule agonists of the antioxidant response element (ARE) signaling pathway (AID 651741; active = well fitted activation curve with a large enough effect in the signal ratio; the % refers to the signal ratio; also: % of control where 0% means no effect). In short, it runs like this: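 HepG2 ARE-bla reporter cells, 2,000/well; 5 h settle at 37 C/5% CO2; compound pin transfer (23 nL, DMSO); 16 h at 37 C; LiveBLAzer B/G FRET substrate, 2 h RT; fluorescence intensity read.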
In assay [11] the target is Cytochrome P450 3A4 (Homo sapiens) (UniProt P08684). In words: qHTS Assay for Inhibitors and Substrates of Cytochrome P450 3A4 (AID 884; active = well fitted curve in the direction sought with a large enough effect; an effect the other way counts as inactive or inconclusive; also: potency is read from the fitted curve at half-maximal effect; nearly all actives have a fitted effect of over 50% in size). The gist of the method: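 Luminescent readout of luciferin produced by CYP3A4 (20 nM) dealkylation of Luciferin-PPXE, 25 uM (its KM). NADPH-driven reaction ran 60 min at RT after 10 min compound preincubation; data scaled to 57 uM ketoconazole as 100% inhibition.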
Sequence of Cytochrome P450 3A4 (Homo sapiens) (P08684 whole entry, looked up): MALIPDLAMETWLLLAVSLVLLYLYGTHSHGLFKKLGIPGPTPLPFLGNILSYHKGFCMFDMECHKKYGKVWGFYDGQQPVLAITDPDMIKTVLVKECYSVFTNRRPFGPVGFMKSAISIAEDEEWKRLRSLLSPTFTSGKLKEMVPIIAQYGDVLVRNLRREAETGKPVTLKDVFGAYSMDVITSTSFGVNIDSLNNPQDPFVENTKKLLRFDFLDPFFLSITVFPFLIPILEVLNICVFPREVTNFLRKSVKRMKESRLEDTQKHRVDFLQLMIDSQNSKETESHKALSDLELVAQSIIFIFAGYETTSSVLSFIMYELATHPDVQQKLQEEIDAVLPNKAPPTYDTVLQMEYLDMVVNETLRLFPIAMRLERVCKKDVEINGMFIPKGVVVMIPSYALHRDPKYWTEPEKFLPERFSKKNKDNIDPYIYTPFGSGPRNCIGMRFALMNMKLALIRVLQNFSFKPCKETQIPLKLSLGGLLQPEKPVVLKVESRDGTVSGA

The target is the same in assay [12]. In words: qHTS Assay for Activators of Cytochrome P450 3A4 (AID 885; active = well fitted curve in the direction sought with a large enough effect; an effect the other way counts as inactive or inconclusive; also: nearly all actives have a fitted effect of over 65% in size). In short, it runs like this:
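Human CYP3A4 dealkylates Luciferin-PPXE to luciferin, which luciferase detection converts to light. Substrate was at its KM (25uM), buffer 200mM KPO4, reaction 60 min at RT.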

The target in assay [13] is DNA dC->dU-editing enzyme APOBEC-3G (Homo sapiens) (UniProt Q9HC16). Description: qHTS for inhibitors of Vif-A3G interactions: Validation (AID 588379; active = well fitted curve in the direction sought with a large enough effect; an effect the other way counts as inactive or inconclusive; also: 0% is about no effect). The gist of the method:
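Yellow fluorescence (Ex 488, Em 500-530) of Vif-coexpressing HeLa A3G-eYFP cells, scanned by Acumen cytometer, reports blocked A3G degradation. Cells plated at 700/well overnight at 37 deg C before compound addition, then a further overnight compound incubation at 37 deg C.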

Unmarked numbers belong to inactive results. Inconclusive results are not listed. The source made the active and inactive calls. Unless noted, calls follow the shape of the full dose curve.

Sequence of Peroxisome proliferator-activated receptor gamma (Homo sapiens) (P37231 whole entry, looked up): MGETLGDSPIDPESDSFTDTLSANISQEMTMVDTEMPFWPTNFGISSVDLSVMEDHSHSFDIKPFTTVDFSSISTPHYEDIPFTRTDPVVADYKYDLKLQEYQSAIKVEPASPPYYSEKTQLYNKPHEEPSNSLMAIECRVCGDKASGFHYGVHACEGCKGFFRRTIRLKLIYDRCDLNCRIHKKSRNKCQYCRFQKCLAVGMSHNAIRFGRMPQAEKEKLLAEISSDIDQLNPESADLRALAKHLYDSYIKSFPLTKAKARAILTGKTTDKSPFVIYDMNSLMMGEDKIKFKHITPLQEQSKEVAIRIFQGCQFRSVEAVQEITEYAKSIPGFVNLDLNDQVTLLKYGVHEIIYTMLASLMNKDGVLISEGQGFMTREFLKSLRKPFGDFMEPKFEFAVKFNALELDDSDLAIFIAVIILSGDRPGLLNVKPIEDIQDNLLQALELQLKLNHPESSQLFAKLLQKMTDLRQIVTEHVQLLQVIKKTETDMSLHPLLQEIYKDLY
Sequence of Vitamin D3 receptor (Homo sapiens) (P11473 whole entry, looked up): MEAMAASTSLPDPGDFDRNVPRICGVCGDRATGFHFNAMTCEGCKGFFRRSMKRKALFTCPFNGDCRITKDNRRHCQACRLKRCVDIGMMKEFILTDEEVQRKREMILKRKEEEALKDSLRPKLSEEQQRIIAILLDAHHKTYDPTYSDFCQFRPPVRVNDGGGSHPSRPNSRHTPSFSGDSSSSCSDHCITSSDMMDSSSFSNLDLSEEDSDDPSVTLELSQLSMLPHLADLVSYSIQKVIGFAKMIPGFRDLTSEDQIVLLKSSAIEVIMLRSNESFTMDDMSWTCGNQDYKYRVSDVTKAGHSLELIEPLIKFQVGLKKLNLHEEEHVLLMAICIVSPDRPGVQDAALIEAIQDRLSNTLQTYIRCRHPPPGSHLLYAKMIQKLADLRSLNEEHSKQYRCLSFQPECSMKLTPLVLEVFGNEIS
Sequence of Bile acid receptor (Homo sapiens) (Q96RI1 whole entry, looked up): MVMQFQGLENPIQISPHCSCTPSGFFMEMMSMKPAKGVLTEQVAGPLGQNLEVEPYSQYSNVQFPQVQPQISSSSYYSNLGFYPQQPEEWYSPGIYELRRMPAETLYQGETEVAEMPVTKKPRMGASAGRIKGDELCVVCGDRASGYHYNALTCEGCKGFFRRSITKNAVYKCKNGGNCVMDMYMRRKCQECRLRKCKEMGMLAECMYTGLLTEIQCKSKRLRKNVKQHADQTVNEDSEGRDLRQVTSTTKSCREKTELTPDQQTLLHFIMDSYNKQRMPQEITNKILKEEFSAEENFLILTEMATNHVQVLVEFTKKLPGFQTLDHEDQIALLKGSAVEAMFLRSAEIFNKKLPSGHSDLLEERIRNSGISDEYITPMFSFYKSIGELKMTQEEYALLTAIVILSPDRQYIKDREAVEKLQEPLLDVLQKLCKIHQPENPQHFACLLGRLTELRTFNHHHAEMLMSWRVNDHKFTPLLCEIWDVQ
Sequence of Thyroid hormone receptor beta (Homo sapiens) (P10828 whole entry, looked up): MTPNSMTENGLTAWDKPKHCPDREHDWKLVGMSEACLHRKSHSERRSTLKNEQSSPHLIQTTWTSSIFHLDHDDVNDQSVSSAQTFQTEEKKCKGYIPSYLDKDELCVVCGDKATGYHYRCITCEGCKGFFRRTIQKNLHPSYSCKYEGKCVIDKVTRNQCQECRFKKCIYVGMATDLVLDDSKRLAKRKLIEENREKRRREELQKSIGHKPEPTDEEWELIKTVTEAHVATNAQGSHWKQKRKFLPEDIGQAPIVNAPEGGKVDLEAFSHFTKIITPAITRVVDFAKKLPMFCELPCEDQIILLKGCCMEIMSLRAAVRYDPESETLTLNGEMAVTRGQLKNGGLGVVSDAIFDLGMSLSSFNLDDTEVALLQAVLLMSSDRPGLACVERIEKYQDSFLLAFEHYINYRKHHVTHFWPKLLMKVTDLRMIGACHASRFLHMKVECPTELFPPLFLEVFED
Sequence of DNA dC->dU-editing enzyme APOBEC-3G (Homo sapiens) (Q9HC16 whole entry, looked up): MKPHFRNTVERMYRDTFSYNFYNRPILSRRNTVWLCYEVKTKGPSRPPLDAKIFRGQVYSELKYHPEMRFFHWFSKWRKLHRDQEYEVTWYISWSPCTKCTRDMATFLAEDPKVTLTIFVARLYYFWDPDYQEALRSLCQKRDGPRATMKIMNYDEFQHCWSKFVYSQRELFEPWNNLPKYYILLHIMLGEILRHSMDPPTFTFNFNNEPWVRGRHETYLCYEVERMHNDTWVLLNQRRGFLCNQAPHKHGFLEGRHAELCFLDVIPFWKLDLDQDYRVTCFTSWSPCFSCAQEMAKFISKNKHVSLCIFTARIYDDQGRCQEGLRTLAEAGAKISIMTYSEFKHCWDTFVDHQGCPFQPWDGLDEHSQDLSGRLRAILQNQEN

Regarding `CC(C)(C)C(O)/C(=C\c1ccc(Cl)cc1)n1cncn1` (centres undefined), the activation in assay [1] was -3.93%; in [8], -2.96%. Besides, the call in assay [2], in assay [4] and in assay [7] was inactive. For the same compound, the Potency entry in assay [3], in assay [5] and in assay [6] was “inactive” each time.

On to `CS/C(=N\O)C(=O)N(C)C`, for which the activation in assay [1] is 11.7%. The compound was called inactive in assay [2], in [4] and in assay [7]. Also, the Potency entry in assay [3], in assay [5], in [6] and in [10] was “inactive” in each case. The activity change % (negative = inhibition) in [9] is -12.9%.

With `Cc1ccc(C(=O)[C@@H]2[C@H]3C4COC(O4)C(=O)[C@@H]3[C@H]3C=Cc4ccccc4N32)cc1` (some centres undefined), in [11], the Potency was 25.1 µM (active). Further, the Potency entry in assay [12] and in assay [13] was “inactive” in each case.

As for `C[Si](Cl)(Cl)[Si](C)(Cl)Cl`, the activation in assay [1] was 0.564%; in assay [8], 0.0231%. Moreover, the result in assay [2], in assay [4] and in [7] was inactive. Moreover, the Potency result in assay [3], in assay [5], in assay [6] and in [10] was “inactive” each time.

In the case of `NN(c1ccccc1)c1ccccc1`, the activation is 8.8% in [1] and -3.49% in [8]. Moreover, the outcome in assay [2], in [4] and in assay [7] was inactive. Further, the Potency result in [3], in assay [5] and in assay [6] was “inactive” throughout. The activity change % (negative = inhibition) in assay [9] was 4.53%.

Take `Nc1cc(Cl)nc(C(=O)O)c1Cl`: the activation in assay [1] was 6.83%; in assay [8], 1.21%. For the same compound, the call in assay [2], in [4] and in assay [7] was inactive. Further, the Potency result in assay [3], in [5], in [6] and in [10] was “inactive” each time. Moreover, the activity change % (negative = inhibition) in assay [9] is 12%.

Regarding `C[C@H]1[C@H](C)CC[C@]2(C(=O)O)CC[C@]3(C)C(=CCC4[C@@]5(C)C[C@@H](O)[C@H](O)[C@@](C)(CO)[C@@H]5CC[C@]43C)[C@H]12` (some centres undefined), the Potency result in [12] and in assay [13] was “inactive” each time.

Take `C=Cc1ccc(P(c2ccccc2)c2ccccc2)cc1`: in [1], the activation was 8.38%. Besides, the compound was classed as inactive in [2], in assay [4] and in assay [7]. The Potency entry in [3], in [5], in assay [6] and in [10] was “inactive” throughout. Besides, the activity change % (negative = inhibition) in [9] was 9.12%.
